Conditions in all cases: mRNA level, 48 h; actives raise or lower the signal
Read-out in experiment [1]: ATP-citrate lyase (ACLY), ACLY (gene 47)
Kind of experiment: LTEA_HepaRG_ACLY: Life Technologies and Expression Analysis (LTEA) Assay for ATP-citrate lyase (ACLY) using HepaRG (AID 2283466). In outline:
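qRT-PCR readout of ACLY transcript after 48 h chemical treatment of HepaRG cells; expression normalized to three housekeeping genes. Eight-point half-log series, highest 100 uM, 0.5% DMSO vehicle. Gain or loss fitted against DMSO baseline.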

Read-out in experiment [2]: Peroxisomal acyl-coenzyme A oxidase 1 (ACOX1) gene, ACOX1 (gene 51)
Kind of experiment: LTEA_HepaRG_ACOX1: Life Technologies and Expression Analysis (LTEA) Assay for Peroxisomal acyl-coenzyme A oxidase 1 (ACOX1) gene using HepaRG (AID 2283467). In outline:
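HepaRG, 48 h chemical exposure, 8-pt half-log series from 100 uM top, 0.5% DMSO vehicle, duplicates. Readout: ACOX1 mRNA by Fluidigm qRT-PCR, housekeeping-normalized; bidirectional fit vs DMSO baseline.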

Read-out in experiment [3]: Alkaline Phosphatase, Placental (ALPP) gene, ALPP (gene 250)
The experiment in a line: LTEA_HepaRG_ALPP: Life Technologies and Expression Analysis (LTEA) Assay for Alkaline Phosphatase, Placental (ALPP) gene using HepaRG (AID 2283468).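 On AC50: differentiated human HepaRG liver cells in serum-free induction medium; ALPP transcript by TaqMan qRT-PCR normalized to ACTB GAPDH and POLR2A.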 A digest of the protocol: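 Expression of ALPP was quantified by qRT-PCR against three housekeeping genes in human HepaRG cultures treated for 48 h with an eight-point concentration series up to 100 uM. Activity in either direction was fitted relative to 0.5% DMSO.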

Read-out in experiment [4]: Bcl-2 (BAD) gene, BAD (gene 572)
Kind of experiment: LTEA_HepaRG_BAD: Life Technologies and Expression Analysis (LTEA) Assay for Bcl-2 (BAD) gene using HepaRG (AID 2283469). A digest of the protocol: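 HepaRG, 48 h exposure, 8-pt half-log curve from 100 uM in 0.5% DMSO, duplicates. Readout: TaqMan qRT-PCR for BAD mRNA, housekeeping-normalised (ACTB/GAPDH/POLR2A); gain or loss fitted against DMSO baseline.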

Read-out in experiment [5]: Bcl-2 (BAX) gene, BAX (gene 581)
The experiment in a line: LTEA_HepaRG_BAX: Life Technologies and Expression Analysis (LTEA) Assay for Bcl-2 (BAX) gene using HepaRG (AID 2283470). A digest of the protocol: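 Cells were thawed, plated for 48 h, moved to serum-free induction medium and dosed for 48 h (highest concentration 100 uM, half-log steps, 0.5% DMSO). Total RNA was then analysed for BAX expression by qRT-PCR.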

Read-out in experiment [6]: Alpha-fetoprotein (AFP) gene, AFP (gene 174)
The experiment in a line: LTEA_HepaRG_AFP: Life Technologies and Expression Analysis (LTEA) Assay for Alpha-fetoprotein (AFP) gene using HepaRG (AID 2283472).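 On AC50: AFP transcript by TaqMan qRT-PCR normalized to ACTB GAPDH and POLR2A.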 In outline:
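Chemicals were tested on differentiated HepaRG cells for 48 hours at eight concentrations up to 100 uM, with 0.5% DMSO as vehicle. AFP expression was then quantified by qRT-PCR and analyzed for gain or loss relative to DMSO.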

Read-out in a further experiment: BCL2L11 (gene 10018)
Kind of experiment: LTEA_HepaRG_BCL2L11: Life Technologies and Expression Analysis (LTEA) Assay for Bcl-2 (BCL2L11) gene using HepaRG (AID 2283473). A digest of the protocol: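 Cells were plated, cultured 48 h, switched to serum-free induction medium, then dosed in duplicate for 48 h at eight half-log concentrations up to 100 uM. Lysates underwent RNA isolation and TaqMan qRT-PCR; gain or loss versus DMSO was fitted.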

Read-out in experiment [7]: Apolipoprotein A-V (APOA5) gene, APOA5 (gene 116519)
Kind of experiment: LTEA_HepaRG_APOA5: Life Technologies and Expression Analysis (LTEA) Assay for Apolipoprotein A-V (APOA5) gene using HepaRG (AID 2283474). A digest of the protocol:
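Human liver HepaRG cells are treated 48 h with test chemicals (100 uM top, half-log dilutions, 0.5% DMSO). APOA5 mRNA induction or loss is measured by qRT-PCR relative to vehicle.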

Read-out in experiment [8]: Apoptosis regulator Bcl-2 (Homo sapiens) (UniProt P10415)
Kind of experiment: LTEA_HepaRG_BCL2: Life Technologies and Expression Analysis (LTEA) Assay for Bcl-2 gene using HepaRG (AID 2283475). In outline: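 Plated human HepaRG cells are exposed to test chemicals for 48 h across eight concentrations from 100 uM downward in half-log steps (0.5% DMSO). BCL2 expression is then measured by qRT-PCR with housekeeping normalisation and fitted bidirectionally against vehicle.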

Read-out in experiment [9]: adenosine kinase (ADK) gene, ADK (gene 132)
The experiment in a line: LTEA_HepaRG_ADK: Life Technologies and Expression Analysis (LTEA) Assay for adenosine kinase (ADK) gene using HepaRG (AID 2283471). In outline: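 Read-out is ADK transcript level measured by qRT-PCR and normalised to three housekeeping genes. Cells are human HepaRG, dosed for 48 h at up to 100 uM in 0.5% DMSO. Gain or loss of signal is fitted against DMSO controls.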

The source of these data is PubChem BioAssay (EPA / NIEHS).

Active and inactive are the calls of the source. How the source made its calls: active means hit-call score of the fitted dose curve at least 0.9, where 1 is the maximum; inactive means score below 0.9.

Chain of Apoptosis regulator Bcl-2 (Homo sapiens) (P10415 whole entry, looked up): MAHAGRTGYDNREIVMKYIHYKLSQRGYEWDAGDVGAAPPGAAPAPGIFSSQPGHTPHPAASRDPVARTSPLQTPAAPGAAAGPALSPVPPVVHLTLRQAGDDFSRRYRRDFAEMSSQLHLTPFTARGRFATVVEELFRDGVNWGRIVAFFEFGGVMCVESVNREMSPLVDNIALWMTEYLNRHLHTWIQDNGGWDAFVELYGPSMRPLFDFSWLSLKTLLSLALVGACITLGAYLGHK

Take `CCCCOC(=O)c1ccc(O)cc1`: the compound was called inactive in experiment [1], in experiment [2], in experiment [3], in experiment [4], in experiment [5] and in experiment [6]. Moreover, the compound was called inactive (with BCL2L11 (gene 10018); in experiment [7]; in experiment [8]).
Consider `Oc1ccc2ccccc2c1`, for which the compound was called inactive in experiment [1], in experiment [2], in experiment [3], in experiment [4], in experiment [5] and in [9]. For the same compound, the call (in experiment [6]; in the experiment with BCL2L11 (gene 10018); in experiment [7]; in experiment [8]) was inactive.
For `COc1ccc2cc(S(=O)(=O)N[C@H](CC(=O)N[C@H](Cc3ccc(CN4[C@H](C)CCC[C@@H]4C)cc3)C(=O)N(C)C(C)C)c3ccc4c(c3)OCO4)ccc2c1`, the call in [1], in experiment [4], in experiment [6] and in [8] was inactive. In addition, the AC50 in [2] was 20.3 µM (active); in experiment [3], 0.741 µM (active); in experiment [5] it was 81.8 µM (active); in [9], 13.3 µM (active); in the experiment with BCL2L11 (gene 10018), 84.9 µM (active).
For `O=C(OCCCCCCOC(=O)c1ccccc1)c1ccccc1`, the outcome in experiment [1], in experiment [2], in [3], in experiment [4], in experiment [5] and in [6] was inactive. The call (with BCL2L11 (gene 10018); in experiment [7]; in [8]) was inactive.
On to `COc1cccc([C@H](O)C2CCN(CCc3ccc(F)cc3)CC2)c1OC`, for which the AC50 is 80.7 µM (active) in experiment [1] and 9.92 µM (active) in experiment [3]. Further, the outcome (in experiment [2]; in experiment [4]; in experiment [5]; in [6]; with BCL2L11 (gene 10018); in experiment [7]) was inactive. Further, the compound was called inactive in [8].
On to `O=c1[nH]sc2ccccc12`, for which the compound was called inactive in experiment [1], in [2], in [3], in experiment [4], in experiment [5] and in [6]. Besides, the outcome (in the experiment with BCL2L11 (gene 10018); in [7]; in experiment [8]) was inactive.
As to `C[C@]12CC[C@@H]3c4ccc(O)cc4CC[C@H]3[C@@H]1CC[C@H]2O`, the compound was called inactive (in experiment [1]; in experiment [2]; in experiment [4]; in experiment [5]; with BCL2L11 (gene 10018); in [8]). Moreover, the AC50 in experiment [3] is 50 µM (active); in experiment [6], 75.7 µM (active); in experiment [7], 50 µM (active).
Consider `O=C(O)c1ccccc1C(=O)OCc1ccccc1`, for which the result in [1], in experiment [2], in [3], in [4], in experiment [5] and in [9] was inactive. For the same compound, the call (in experiment [6]; in the experiment with BCL2L11 (gene 10018); in experiment [7]; in experiment [8]) was inactive.
For `CCCOC(=O)c1cc(O)c(O)c(O)c1`, the compound was called inactive (in experiment [1]; in [2]; in experiment [3]; in experiment [9]; in the experiment with BCL2L11 (gene 10018); in experiment [8]). Moreover, in experiment [6], the AC50 was 15.2 µM (active).
With `CCCCOC(=O)CC(CC(=O)OCCCC)(OC(C)=O)C(=O)OCCCC`, the compound was classed as inactive in experiment [1], in [2], in [3], in [4], in [5] and in [6]. Further, the outcome (with BCL2L11 (gene 10018); in experiment [7]; in experiment [8]) was inactive.
In the case of `Clc1ccccc1C(c1ccccc1)(c1ccccc1)n1ccnc1`, the AC50 in experiment [2] is 60 µM (active); in experiment [3], 9.09 µM (active); in experiment [4], 91.3 µM (active); in experiment [5] it was 12.3 µM (active); in [9], 93 µM (active); in experiment [6], 20.1 µM (active). Further, the AC50 with BCL2L11 (gene 10018) is 50 µM (active); in [7], 20.8 µM (active); in [8] it was 23 µM (active).
Consider `Cc1cc(F)ccc1-c1cc(N2CC[C@@H](O)[C@H]2CO)ncc1N(C)C(=O)C(C)(C)c1cc(C(F)(F)F)cc(C(F)(F)F)c1`, for which the outcome in experiment [1] was inactive. Besides, the AC50 in [2] is 8.09 µM (active); in experiment [3] it was 16.5 µM (active); in experiment [4] it was 72.1 µM (active); in [5], 74.8 µM (active); in experiment [6], 18 µM (active); in the experiment with BCL2L11 (gene 10018) it was 52.7 µM (active). The AC50 in experiment [8] was 19.7 µM (active).
As for `O=c1ccc2ccccc2o1`, the result in experiment [1], in experiment [2], in experiment [3], in experiment [4], in [5] and in experiment [6] was inactive. For the same compound, the compound was classed as inactive (with BCL2L11 (gene 10018); in [8]).
As for `O=C=NCCCCCCN=C=O`, the compound was classed as inactive in experiment [1], in [2], in [3], in experiment [4], in [5] and in experiment [6]. The result (with BCL2L11 (gene 10018); in experiment [8]) was inactive.
Take `CN1C(=O)N(c2ccccc2Br)Cc2cnc(Nc3ccc4c(c3)OCC(CO)O4)nc21` (stereo not drawn): the AC50 in experiment [2] is 77.9 µM (active); in experiment [3] it was 2.93 µM (active); in [5] it was 12.9 µM (active); in experiment [9] it was 88.9 µM (active); in experiment [6] it was 23.1 µM (active); in experiment [7], 90.3 µM (active). In experiment [8], the AC50 is 89.1 µM (active). Moreover, the compound was called inactive (in experiment [4]; with BCL2L11 (gene 10018)).
`CN(C)C(=O)C1(N2CCCCC2)CCN(CC[C@@]2(c3ccc(Cl)c(Cl)c3)CN(C(=O)c3ccccc3)CCO2)CC1`: the AC50 in experiment [1] is 47.2 µM (active); in experiment [2], 88.1 µM (active); in [3] it was 14.9 µM (active); in experiment [5] it was 27.1 µM (active); in the experiment with BCL2L11 (gene 10018), 86.8 µM (active); in [8] it was 22.6 µM (active). The call in experiment [4], in [9] and in [6] was inactive.
Consider `CCCCCCCCCCCO`, for which the call in [1], in experiment [2], in experiment [3], in experiment [4], in experiment [5] and in [6] was inactive. The result (with BCL2L11 (gene 10018); in experiment [8]) was inactive.
On to `CCCCCCCCN(C)CCCCCCCC`, for which the compound was called inactive in [1], in experiment [2], in experiment [3], in [4], in experiment [5] and in experiment [6]. For the same compound, the result (in the experiment with BCL2L11 (gene 10018); in [7]; in experiment [8]) was inactive.
